# Experimental data: PubChem BioAssay AID757 (NMMLSC, 2007)
# Hit rate of the full screen: of about 190,000 compounds, about 520 (0.27%) were called active. Another 2% or so got no clear call; they are omitted.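 How the source made its calls: active means GTP binding activity at least 20 points away from the 100% control level, either lower or higher; inconclusive means compound flagged as likely green fluorescent, judged across all proteins; inactive means the rest.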 Many of the other results were omitted from the sample, so actives are more common in it than they were.
# Molecular target: Ras-related C3 botulinum toxin substrate 1 (Homo sapiens) (UniProt P63000)
# Assay: compounds altering fluorescent GTP loading on wildtype Rac1 – biochemical, GST-Rac1 beads, flow cytometry, multiplex, primary screen (AID 757)
# Conditions: at 10 µM, actives lie on both sides, 0 = cold GTP competed, 100 = untreated
row,SMILES,GTP binding activity (% of control)
1,CCOC(=O)c1sc(-c2cccc([N+](=O)[O-])c2)cc1N,101% (inactive)
2,CC1CC1C(=O)OCC(=O)c1c(N)n(C)c(=O)n(C)c1=O (centres undefined),92% (inactive)
3,O=C(CSc1ccccc1)Nc1ccc(NC(=O)c2ccco2)cc1,101% (inactive)
4,CC1CCC(NC(=O)C2c3ccccc3C(=O)N2Cc2ccc3c(c2)OCO3)CC1 (centres undefined),99% (inactive)
5,CCOC(=O)c1sc(NC(=O)c2cc(S(=O)(=O)N3CCOCC3)ccc2C)nc1C,102% (inactive)
6,Cc1cccc(NC(=S)N2CCC(O)CC2)c1C,100% (inactive)
7,CCOC(=O)CCCN1CC(O)=C(c2nc3ccccc3s2)C1=N,102% (inactive)
8,Cc1cc(C)c2c(NC(=O)C3CC3)nn(C)c2n1,98% (inactive)
9,CN(C)c1ccc(C(=S)N2CCN(C(=S)Nc3ccc(Cl)cc3)CC2)cc1,98% (inactive)
10,O=C(NNC(=S)Nc1ccccc1)c1cccc(S(=O)(=O)N2CCOCC2)c1,96% (inactive)
11,CC(NC(=O)COC(=O)c1ccc2c(c1)OCO2)c1ccccc1 (centres undefined),101% (inactive)
12,COc1cc(COCC(O)CN2CCN(Cc3ccc4c(c3)OCO4)CC2)cc(OC)c1OC (centres undefined),102% (inactive)
13,Cc1cccc(NC(=O)CSc2nc3[nH]ncc3c(=O)[nH]2)c1,97% (inactive)
14,O=c1cc(O)c(-c2cccc(C(F)(F)F)c2)c(Cl)[nH]1,97% (inactive)
15,Cc1csc(CN(C)C(=O)CC2C(=O)NCCN2CC(C)(C)C)n1 (centres undefined),98% (inactive)
16,O=C(CSc1ccccc1)Nc1ccc(C(=O)Nc2cccc(O)c2)cc1,75% (active)
17,COc1ccccc1NC(=O)CCSc1nnc(-c2ccc(O)cc2)o1,95% (inactive)
18,CCOc1ccc(N2CC(C(=O)NCCN3C(=O)S/C(=C\c4cccnc4)C3=O)CC2=O)cc1 (centres undefined),95% (inactive)
19,CCc1ccccc1NC(=O)CN(c1ccc(OC)cc1OC)S(=O)(=O)c1ccccc1[N+](=O)[O-],100% (inactive)
20,COCCNC(=S)N1CCC(NC(=O)C23CC4CC(CC(C4)C2)C3)CC1,104% (inactive)
21,COC(=O)c1c(C(=O)OC)c(-c2cccc(C)c2)n2c1CS(=O)C2 (centres undefined),95% (inactive)
22,c1ccc(-c2nnc(N3CCOCC3)c3ccccc23)cc1,97% (inactive)

row,SMILES,GTP binding activity (% of control)
1,CC(=O)NC(Cc1ccc(F)c(F)c1)C(=O)NC1CCN(C(=O)c2ccc(C)cc2)CC1 (centres undefined),103% (inactive)
2,Cn1c(=NC(=O)c2ccc3c(c2)OCCO3)sc2cc(S(C)(=O)=O)ccc21,100% (inactive)
3,CN1CCN(C(=O)CCc2ncc(C(F)(F)F)cc2Cl)CC1,96% (inactive)
4,OCCC1CN(Cc2ccc(Oc3ncccn3)cc2)CCN1CCc1ccccc1 (centres undefined),98% (inactive)
5,CSc1ncccc1C(=O)NC1CCCCCC1,99% (inactive)
6,O=C(/C=C\c1cn(-c2ccccc2)nc1-c1cccs1)N1CCOCC1,106% (inactive)
7,COc1cc(C=O)c(Br)cc1OCC(=O)NCc1ccccc1,97% (inactive)
8,COc1ccc(NC(=O)c2c(SC)nsc2SC)cc1,110% (inactive)
9,COc1cc(NS(=O)(=O)c2ccc(NC(=O)c3ccc(S(=O)(=O)N4CCCCC4)cc3)cc2)ncn1,95% (inactive)
10,CC(C)CCN1CCN(C/C=C/c2ccco2)CC1CCO (centres undefined),94% (inactive)
11,Cc1ccc(CSc2nc3[nH]ncc3c(=O)[nH]2)cc1,77% (active)
12,O=C(CNC(=O)COc1ccccc1)NCCc1ccccn1,102% (inactive)
13,COc1cccc(NC(=O)c2ccc(S(=O)(=O)N(C)C)cc2)c1,104% (inactive)
14,COc1cc(C(=S)NCc2ccccc2)cc(Br)c1O,79% (active)
15,O=C(/C=C/c1ccc(Cl)cc1Cl)c1cccnc1,92% (inactive)
16,Cc1cccc(NC(=S)NC23CN4CN(CN(C4)C2)C3)c1,99% (inactive)
17,Cc1cnc(C(=O)N2CCCC(C(=O)c3ccc(C(F)(F)F)cc3)C2)cn1 (centres undefined),100% (inactive)
18,Cn1ncc(N2CCN(S(=O)(=O)c3ccc(Br)cc3)CC2)c(Cl)c1=O,99% (inactive)
19,Cc1ccc(CCCOC(=O)C[N+]2(C)CCCCC2)cc1,100% (inactive)
20,CCOc1cc(C2C(C(=O)OC(C)C)=C(C)NC3=C2C(=O)CCC3)cc([N+](=O)[O-])c1O (centres undefined),98% (inactive)
21,O=c1/c(=C/c2ccc(CNS(=O)(=O)c3ccccc3)o2)sc2n1CCN=2,64% (active)
22,COc1ccc(CC(NC(C)=O)C(=O)NC2CCN(C(=O)c3ccc(OC)c(OC)c3)CC2)cc1OC (centres undefined),98% (inactive)

row,SMILES,GTP binding activity (% of control)
1,O=C(CSc1ccsc1[N+](=O)[O-])N1CCCCC1,102% (inactive)
2,Cc1ccc2c(=O)oc(N(C)C)nc2c1,94% (inactive)
3,CC(=O)Nc1ccc(S(=O)(=O)NC2(C(F)(F)F)C(=O)NC(C)=C2C#N)cc1 (centres undefined),105% (inactive)
4,O=S(=O)(c1cccc(C(F)(F)F)c1)N1CCN(c2cnccn2)CC1,99% (inactive)
5,CC(=O)N1N=C(c2ccccc2)OC1c1cccnc1 (centres undefined),98% (inactive)
6,O=C(CNC1CCCCC1)NCC1(c2ccccc2)CCCC1,98% (inactive)
7,CN(C)/N=C/c1cn(-c2ccccc2)nc1-c1cccnc1,101% (inactive)
8,CC(=O)c1ccc(N2CCN(S(=O)(=O)c3c(C)[nH]c(=O)[nH]c3=O)CC2)cc1,99% (inactive)
9,O=C(CSc1ccccc1F)NC1CCS(=O)(=O)C1 (centres undefined),96% (inactive)
10,CCC1SC(CC)C(=O)N(CC(=O)NC2CCCCC2)C1=O (centres undefined),99% (inactive)
11,CCC(CC)c1nnc(NC(=O)c2nn(C)c(=O)c3ccccc23)s1,96% (inactive)
12,COc1cccc(-n2c(=S)sc3c(=O)n(-c4ccccc4OC)c(SCC4OCCO4)nc32)c1,100% (inactive)
13,O=C(c1cn2ccccc2n1)N1CCc2c([nH]c3ccccc23)C1c1ccccn1 (centres undefined),98% (inactive)
14,CCC1CO/C(=C(\C(=C(Cl)Cl)N2CCOCC2)[N+](=O)[O-])N1 (centres undefined),101% (inactive)
15,CCc1ccc(C(=O)OCC(=O)NCC(F)(F)F)cc1,98% (inactive)
16,Nc1ccc(-c2sc(N)nc2-c2ccccc2)cc1,98% (inactive)
17,O=S(=O)(Nc1ccccn1)c1cccc(S(=O)(=O)c2ccc(Cl)cc2)c1,97% (inactive)
18,COc1cc(CNC2CCCC2)c(Br)cc1OCc1ccccc1,96% (inactive)
19,CC1CCC2(CC1)NC(=O)N(Cc1nnc(-c3cccs3)o1)C2=O (centres undefined),94% (inactive)
20,COc1ccc(S(=O)(=O)N2CCOCC2)cc1NC(=O)CSc1ncnc2ccccc12,93% (inactive)
